Assay outcomes from PubChem.
In the library only some 4.2% were active in any assay of this set; here they are far more common.
TRPV1 potentiator: enhances activation of the human vanilloid receptor TRPV1 | Q8NER1 | TRPV1-expressing cells, Fluo-8 calcium influx, capsaicin EC20 potentiation | potentiation, % at 8.33 µM | 0.02% of 320,000 active; in the data active means potentiation above about 80%; inconclusive means between about 30% and that limit; further: 0% is about no effect
Target sequence (Q8NER1 whole entry, looked up): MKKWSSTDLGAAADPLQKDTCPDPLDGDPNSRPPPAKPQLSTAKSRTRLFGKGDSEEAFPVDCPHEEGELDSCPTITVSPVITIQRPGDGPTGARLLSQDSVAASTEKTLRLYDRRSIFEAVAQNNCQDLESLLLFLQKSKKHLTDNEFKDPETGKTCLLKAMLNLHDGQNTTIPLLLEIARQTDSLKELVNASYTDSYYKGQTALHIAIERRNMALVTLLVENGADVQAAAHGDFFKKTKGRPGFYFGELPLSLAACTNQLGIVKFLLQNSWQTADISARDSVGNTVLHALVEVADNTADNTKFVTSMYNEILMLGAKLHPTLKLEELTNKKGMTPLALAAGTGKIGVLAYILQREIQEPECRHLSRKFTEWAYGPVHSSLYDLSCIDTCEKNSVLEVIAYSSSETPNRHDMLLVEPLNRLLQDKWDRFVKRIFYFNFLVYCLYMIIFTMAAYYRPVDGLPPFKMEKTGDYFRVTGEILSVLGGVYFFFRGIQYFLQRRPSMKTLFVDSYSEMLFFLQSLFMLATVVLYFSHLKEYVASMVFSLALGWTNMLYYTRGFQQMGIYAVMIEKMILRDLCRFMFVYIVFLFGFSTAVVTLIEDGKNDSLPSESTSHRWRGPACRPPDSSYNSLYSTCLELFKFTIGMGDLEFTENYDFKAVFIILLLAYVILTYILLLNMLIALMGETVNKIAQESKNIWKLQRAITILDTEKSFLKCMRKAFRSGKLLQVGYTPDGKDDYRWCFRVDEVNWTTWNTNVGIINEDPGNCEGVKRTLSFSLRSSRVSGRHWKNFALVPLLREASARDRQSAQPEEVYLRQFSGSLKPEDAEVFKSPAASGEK
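Fluo-8 calcium influx in TRPV1-expressing cells, kinetic read (ex 480/em 520 nm). Compound added and read 3 min for agonist activity, followed by capsaicin at EC20 final and 2 min further read for enhancement.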
D1 antagonist: blocks dopamine activation of the human D1 receptor; P21728; HEK293 TREx D1 cells, calcium flux, dopamine EC80; hits give low values; activity change, negative = inhibition, % at 10 µM; 3.2% of 360,000 active; AID 504652; in the data active means activity change below about -30%; further: on the % scale 0 is the no-effect control and ±100 the full control effect
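Cells carrying a force-coupled, tetracycline-inducible human D1 receptor report calcium flux. Each well gets a 10 s baseline, compound with 180 s monitoring, then an EC80 dopamine stimulus with a second 180 s kinetic read.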
D1 PAM: enhances dopamine response at the human D1 receptor | P21728 | HEK293 TREx D1 cells, calcium flux, dopamine EC20 potentiation | potentiation, % at 10 µM | 0.036% of 360,000 active | AID 504651; in the data active means potentiation above about 30%; further: 0% is about no effect
TRPV1 agonist: activates the human vanilloid receptor TRPV1; AID 540275; activation, % at 8.33 µM; Q8NER1; 0.19% of 320,000 active; TRPV1-expressing cells, Fluo-8 calcium influx, agonist mode; in the data active means activation above about 80%; inconclusive means between about 30% and that limit; further: 0% is about no effect
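Fluo-8 calcium influx in TRPV1-expressing cells, kinetic read (ex 480/em 520 nm). Compound added and read 3 min for agonist activity, followed by capsaicin at EC20 final and 2 min further read for enhancement.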
D1 ag: activates the human D1 dopamine receptor | 1% of 360,000 active | HEK293 T-REx D1 cells, calcium flux, agonist mode | P21728 | activation, % at 2 µM; in the data active means activation above about 30%; further: 0% is about no effect
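Agonism was scored from calcium flux recorded over 180 s (1 read/s) after pintool compound addition, following a 10-cycle baseline. Cells were inducible force-coupled HEK293 TREx D1, plated overnight at 30 C and loaded with no-wash calcium dye.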
Active calls of the source: *; u = inconclusive; x = no result given; ! = not active in a repeat.

SMILES | TRPV1 potentiator | D1 antagonist | D1 PAM | TRPV1 agonist | D1 ag
N#Cc1cc2c(nc1SCC(=O)Nc1ccc(F)c(Cl)c1)C1CCN2CC1 | x | 5 | -1 | x | 1
O=c1c2ccccc2nc(/C=C\c2cccc(Br)c2)n1-c1ccc(O)cc1 | x | 8 | -1 | x | 5
Clc1ccc2c(c1)C(c1ccccc1Cl)=NCc1nnc(N3CCN(CCOc4ccccc4)CC3)n1-2 | 9 | -22 | -10 | 1 | 39*
O=c1c2ccccc2nc(/C=C\c2ccccc2F)n1-c1ccc(O)cc1 | x | -6 | -1 | x | -2
CCOc1ccccc1NC(=O)c1cccn(Cc2ccccc2C)c1=O | x | 29 | 2 | x | 7
Cc1ccc(NC(=O)CN2C(=O)CN=C(c3ccccc3)c3ccccc32)cc1Cl | x | -1 | -4 | x | 4
Cn1cc(C(=O)N2CCCCC2)c2ccccc21 | -2 | -30* | -3 | 5 | 2
C=C(C)CN1CC[C@]23c4c5ccc(O)c4O[C@H]2c2[nH]c4ccccc4c2C[C@@]3(O)C1C5 | 6 | -80* | -4 | -1 | -1
CN1C2CCC1CC(OC(=O)c1ccc(Cl)cc1)C2 (stereo not drawn) | 1 | 2 | -2 | 0 | 6
CCC(=NCCCN(CC)CC)c1c(O)n(-c2ccccc2)c(=O)[nH]c1=O | -7 | -33* | -2 | -1 | 1
CCOc1ccc(N2C(=O)NC(=O)/C(=C\c3ccccc3[N+](=O)[O-])C2=O)cc1 | -23 | -46* | 5 | 1 | 1
CCn1cc(C(=O)N2CCCCC2)c2ccccc21 | -5 | -14 | 1 | 3 | 4
Clc1ccc(C(Cn2ccnc2)OCc2csc3c(Cl)cccc23)c(Cl)c1 (stereo not drawn) | -30 | 17 | -5 | 15 | 27
O=C1NC(=O)N(c2ccc3c(c2)OCO3)C(=O)/C1=C\c1ccc(N2CCCCC2)o1 | -3 | 0 | -2 | 2 | 50*
CN1C(=O)C(=Cc2ccc(N3CCCCCC3)o2)C(=O)N(C)C1=S | 14 | 4 | 1 | 15 | 27
COc1ccc2c(c1)/C(=C/c1cnc[nH]1)C(=O)N2 | 11 | -34* | -2 | 0 | 1
CCOc1ccccc1CN1C2CCC1CC(c1ccc(C)cc1)C2 (stereo not drawn) | 7 | -41* | -7 | 0 | 13
COc1ccc(OC)c(CCNCc2c(C(=O)O)c(C)n(Cc3ccc(F)cc3Cl)c2C)c1 | x | -5 | -1 | x | 2
COc1cccc(C(=O)C2CCCN(Cc3ccc4nonc4c3)C2)c1 (stereo not drawn) | 1 | -9 | 0 | 1 | 2
CCC12CN3CC(CC)(CN(C1)C3c1c(C)[nH]c(=O)[nH]c1=O)C2=O (stereo not drawn) | x | 1 | 3 | x | 3
CCN1CCN(S(=O)(=O)c2ccc(Cl)nc2)CC1 | -8 | -35* | -4 | 1 | 6
CN(C)C(=O)Oc1ccc(OC(=O)N(C)C)cc1 | -10 | -5 | -1 | 2 | 1
COc1cccc(/C=C/c2nc3ccccc3c(=O)n2-c2ccc(Cl)cc2)c1OC | x | 7 | 0 | x | -2
CN1CCC(c2c[nH]c3ccccc23)C1 (stereo not drawn) | 15 | -32* | -5 | 5 | 6
CC/C(=C\C=C\[C@@H]1C=C[C@@H]2CCC[C@H]2[C@@H]1C(=O)c1ccc[nH]1)[C@@H]1O[C@@H]([C@@H](C)C(=O)O)CC[C@@H]1C | -11 | -60* | -7 | u | 29
SMILES | TRPV1 potentiator | D1 antagonist | D1 PAM | TRPV1 agonist | D1 ag
O=C(Nc1ccc2c(c1)OCCO2)c1cccn(Cc2cccc([N+](=O)[O-])c2)c1=O | x | x | -2 | x | -2
O=C(Nc1ccc(Br)cc1C(=O)c1ccccc1Cl)c1ccccc1F | x | -11 | -3 | x | 2
Cc1cccc(-n2c(/C=C/c3ccccc3O)nc3ccccc3c2=O)c1 | x | -7 | -2 | x | 8
Nc1cc(N2CCNCC2)c([N+](=O)[O-])cc1Cl | 17 | -42* | -15 | -1 | 3
CN1[C@@H]2CC[C@H]1CC(OC1c3ccccc3CCc3ccccc31)C2 (stereo partly drawn) | -9 | -43* | 3 | u | 44*
COc1ccc(CCNCc2ccc(Br)cc2)cc1OC | -35 | -11 | -9 | 0 | 43*
N#Cc1c(/N=C/c2ccc(O)cc2O)sc2c1C1CCN2CC1 | -1 | -22 | -3 | 13 | 34*
Nc1c2c(nc3sc4c(c13)CCCCC4)CCCC2 | -1 | -42* | -12 | -4 | 20
Cc1ccccc1CN1C(=O)CN=C(c2ccccc2)c2cc(Cl)ccc21 | x | 0 | 0 | x | 5
COc1ccc(CNCCc2cccc(F)c2)c2ccccc12 | 2 | 29 | 4 | 11 | 37*
Cc1ccc(-n2c(/C=C\c3ccc(F)c(F)c3)nc3ccccc3c2=O)c(C)c1 | x | 10 | -1 | x | 0
COc1ccc(CNCCc2ccc(Cl)cc2)c(OC)c1OC | u | -70* | 0 | -1 | 20
COC(=O)C1=C(c2ccc(-c3ccccc3)c(F)c2)C[C@@H]2CC[C@H]1N2C(=O)NCCO | -4 | -40* | -2 | -1 | 1
O=C1NC(=O)C(=Cc2coc3ccccc3c2=O)C(=O)N1 | 8 | -4 | -2 | 0 | 2
Cc1ccc(-n2c(O)c(C=NCc3ccccn3)c(=O)[nH]c2=S)cc1 | 0 | 2 | -2 | 2 | 1
CCn1c(O)c(/C=N/NC(=O)c2ccncc2)c(=O)[nH]c1=S | 7 | -31* | 0 | 3 | 3
O=C(Nc1ccc(F)c([N+](=O)[O-])c1)c1cccn(Cc2ccccc2)c1=O | x | x | -3 | x | 1
Cc1ccc(N2C(=O)NC(=O)/C(=C\c3cn(CC(=O)O)c4ccccc34)C2=O)cc1 | -1 | -7 | 2 | -7 | -3
Clc1ccc(CCC(Cn2ccnc2)Sc2c(Cl)cccc2Cl)cc1 (stereo not drawn) | 10 | -54* | 6 | -3 | 46*
CCN(CC)c1ccc(/C=C2/C(=O)NC(=O)N(CC3CCCO3)C2=O)cc1 (stereo not drawn) | -4 | -4 | 4 | -3 | 1
CC(C)N1CC=C(c2c[nH]c3ccccc23)CC1 | -8 | 1 | 8 | 1 | 5
O=C(O)Cn1cc(/C=C2\C(=O)NC(=O)N(c3ccc(Br)cc3)C2=O)c2ccccc21 | -5 | -31* | -5 | -1 | 4
CC(Cc1ccccc1Sc1ccccc1O)N(C)C (stereo not drawn) | -15 | -38* | 0 | 11 | 40*
O=C(c1ccc2c(c1)OCO2)C1CCCN(Cc2ccc(F)c(F)c2)C1 (stereo not drawn) | -6 | -34* | -7 | 19 | 9
NC(=O)CSc1nnc([C@@H](N)Cc2c[nH]c3ccccc23)o1 | -7 | -44* | -5 | -1 | 6
COC(=O)C1=C(c2ccc(F)cc2F)C[C@@H]2CC[C@H]1N2C(=O)N1CCC(O)(c2ccc(Cl)cc2)CC1 | -1 | -46* | -3 | 2 | 5
